{"source": "PubChem BioAssay AID1030", "about": "(National Center for Advancing Translational Sciences (NCATS), 2008)", "note": "In all, about 220,000 compounds went through this assay and about 16,000 (7.3%) were called active. Inconclusive results (about 25%) are left out. Calls come from the whole dose curve; as a rule, active = well fitted inhibition curve with a large enough effect (not every such curve was filed as active); inconclusive = small, poorly fitted or top-dose-only effect, or another doubt; inactive = no such curve, though single readings can be large or run the other way. Shown is part of a subset that was picked to be rich in actives. Where a call stands in place of a potency, no number is given. Potency is the fitted concentration of half-maximal effect."}
{"target": "Aldehyde dehydrogenase 1A1 (Homo sapiens) (UniProt P00352)", "sequence (P00352 whole entry, looked up)": "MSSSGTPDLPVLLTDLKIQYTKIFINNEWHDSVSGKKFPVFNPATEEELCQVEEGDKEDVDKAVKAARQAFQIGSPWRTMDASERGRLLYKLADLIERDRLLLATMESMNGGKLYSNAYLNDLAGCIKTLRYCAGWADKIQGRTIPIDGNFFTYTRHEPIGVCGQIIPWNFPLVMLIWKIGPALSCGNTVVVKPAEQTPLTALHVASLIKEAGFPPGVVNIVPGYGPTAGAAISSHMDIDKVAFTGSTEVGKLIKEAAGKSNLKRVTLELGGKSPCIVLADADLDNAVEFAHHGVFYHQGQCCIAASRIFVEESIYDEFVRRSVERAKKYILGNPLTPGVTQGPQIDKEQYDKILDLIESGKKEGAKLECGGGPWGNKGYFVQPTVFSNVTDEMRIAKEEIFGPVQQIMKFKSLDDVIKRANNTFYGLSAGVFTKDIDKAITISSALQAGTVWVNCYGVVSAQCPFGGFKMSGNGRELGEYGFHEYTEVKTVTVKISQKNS", "assay": "qHTS Assay for Inhibitors of Aldehyde Dehydrogenase 1 (ALDH1A1)", "conditions": "Purified ALDH1A1, NADH fluorescence, propionaldehyde substrate; series mostly up to 75.3 µM"}
{"smiles": "CC(C)(O)C(=O)NN(C(=O)c1ccccc1)c1cccc(Br)c1", "Potency": "inactive"}
{"smiles": "Cc1cc(/C=C(/C#N)C(=O)Nc2ccc(Cl)cc2)c(C)n1-c1cccnc1", "Potency": "inactive"}
{"smiles": "CN1CCN(CC#CCC2(O)c3ccccc3-c3ccccc32)CC1", "Potency": "inactive"}
{"smiles": "COc1cccc(CN(C)CC(=O)NCc2ccccc2Cl)c1OC", "Potency": "inactive"}
{"smiles": "O=C(c1ccco1)N1CCN(C(=O)C2CC(c3ccc(F)cc3)=NO2)CC1", "note": "(stereo unspecified)", "Potency": "inactive"}
{"smiles": "COCCN(C(=O)c1ccccc1F)c1c(N)n(Cc2ccccc2)c(=O)[nH]c1=O", "Potency": "inactive"}
{"smiles": "COc1cccc(CNC(=O)CCC2CCCN(C(=O)c3cc(C)[nH]n3)C2)c1", "note": "(stereo unspecified)", "Potency": "inactive"}
{"smiles": "Cc1nn(C)cc1/C=C1\\CCC/C(=C\\c2cn(C)nc2C)C1=O", "Potency": "28.2 µM (active)"}
{"smiles": "CCOc1ccc(C(C)=O)cc1COC(=O)c1cnc(Cl)c(Cl)c1", "Potency": "0.708 µM (active)"}
{"smiles": "COCCN(C(=O)CCC(=O)Nc1nccs1)C(C(=O)NC(C)(C)C)c1ccc(Cl)cc1", "note": "(stereo unspecified)", "Potency": "inactive"}
{"smiles": "COc1ccc(C)cc1NC(=O)CSc1nnc(CC(=O)Nc2ccccc2F)n1C", "Potency": "inactive"}
{"smiles": "CCCCNC(=O)CSc1nc2n[nH]c(C)c2c(=N)n1-c1cccc(Cl)c1C", "Potency": "inactive"}
{"smiles": "CCCCNC(=O)CCNC(=O)c1ccc(C(C)(C)C)cc1", "Potency": "inactive"}
{"smiles": "COc1ccccc1N1CCN(/N=C\\C(Br)=C\\c2ccccc2)CC1", "Potency": "5.62 µM (active)"}
{"smiles": "CCN(CC)CCNC(=O)c1ccc(NS(=O)(=O)c2ccc3c(c2)OCCO3)cc1", "Potency": "inactive"}
{"smiles": "NNC(=O)C1CC(O)CN1S(=O)(=O)c1ccc(Cl)cc1", "note": "(stereo unspecified)", "Potency": "inactive"}
{"smiles": "COC(=O)c1ccc(NC(=S)NN2CCOCC2)cc1", "Potency": "inactive"}
{"smiles": "CCCCN=C1C([N+](=O)[O-])=CC=C2C1=NC1(CCCCC1)N2O", "Potency": "1.41 µM (active)"}
{"smiles": "Cc1csc(SCC(=O)Nc2sccc2C#N)n1", "Potency": "inactive"}
{"smiles": "Cc1ccc(O)c(NC(=S)NC(=O)COc2ccc(Br)cc2)c1", "Potency": "inactive"}
{"smiles": "COc1ccc(C(F)(F)F)cc1N/C=C\\c1nnnn1-c1ccc(C)cc1", "Potency": "25.1 µM (active)"}
{"smiles": "COc1ccc(C(=O)N(Cc2ccc(N(C)C)cc2)C2CCS(=O)(=O)C2)cc1", "note": "(stereo unspecified)", "Potency": "5.62 µM (active)"}
{"smiles": "COc1cc2nc(CN(C)Cc3ccc(F)cc3)[nH]c(=O)c2cc1OC", "Potency": "inactive"}
{"smiles": "CCNC(=O)CC1C(=O)N(c2ccc(F)cc2)C(=O)N1CCc1sccc1C", "note": "(stereo unspecified)", "Potency": "inactive"}
{"smiles": "O=C(CSc1ncn[nH]1)Nc1ccnc2ccccc12", "Potency": "22.4 µM (active)"}
{"smiles": "CCO[C@H]1OC(C(=O)N2CCCCCCC2)=C[C@@H](c2ccc(C(F)(F)F)cc2)[C@@H]1CCCO", "Potency": "inactive"}
{"smiles": "NS(=O)(=O)c1ccc(CCNC(=O)CCCn2c(SCC(=O)N3CCCC3)nc3ccsc3c2=O)cc1", "Potency": "inactive"}
{"smiles": "Nc1nonc1C(=O)NCCc1ccccc1", "Potency": "inactive"}
{"smiles": "CCCCN(CC)C(=O)c1ccc2c(c1)OCO2", "Potency": "inactive"}
{"smiles": "Cc1cc(C)cc(OCC(=O)Nc2nc3ccc([N+](=O)[O-])cc3s2)c1", "Potency": "inactive"}
{"smiles": "NC(=O)Cn1nc([N+](=O)[O-])nc1Oc1ccc(Br)cc1", "Potency": "inactive"}
{"smiles": "CCOC(=O)C1CCCN(C(=O)COc2ccc(N(C)S(=O)(=O)c3ccc(C)cc3)cc2)C1", "note": "(stereo unspecified)", "Potency": "inactive"}
{"smiles": "Cc1noc(C)c1COC(=O)COc1ccc(-c2ccccc2)cc1", "Potency": "inactive"}
{"smiles": "O=C(Nc1ccnc(-c2ccncc2)n1)c1cccs1", "Potency": "inactive"}
{"smiles": "COc1ccccc1OCc1ccc(C(=O)N2CCN(C)CC2)o1", "Potency": "inactive"}
{"smiles": "COc1ccc(CCN2C(=O)C3CC=C(C)CC3C2=O)cc1OC", "note": "(stereo unspecified)", "Potency": "17.8 µM (active)"}
{"smiles": "O=C(CSc1ccc([N+](=O)[O-])cn1)Nc1ccc(N2CCOCC2)c(Cl)c1", "Potency": "22.4 µM (active)"}
{"smiles": "N=c1c2c3c(sc2nc2n1CCCCC2)CCCC3", "Potency": "inactive"}
{"smiles": "O=C(CN1C(=O)c2ccccc2S1(=O)=O)N1CCc2ccccc21", "Potency": "inactive"}
{"smiles": "O=C(OCc1ccccc1F)c1ccc2c(c1)OCCO2", "Potency": "inactive"}
{"smiles": "N#C/C(=C\\c1ccc(O)c(O)c1)C(=O)NCc1ccccc1", "Potency": "inactive"}
{"smiles": "CCCCC(=O)Nc1ccc(C(=O)Nc2cc(C(F)(F)F)ccc2Cl)cc1", "Potency": "inactive"}
{"smiles": "O=C(O)CS/C(=C\\c1ccc(F)cc1)c1nc2ccccc2s1", "Potency": "inactive"}
{"smiles": "Cc1c(Cl)cnc(NC(=O)COC(=O)c2ccc(S(=O)(=O)NCc3ccco3)cc2)c1Cl", "Potency": "inactive"}
{"smiles": "COc1cccc(NS(=O)(=O)c2ccc3[nH]cc(C(=O)NCCCOC(C)C)c(=O)c3c2)c1", "Potency": "11.2 µM (active)"}
{"smiles": "COc1cc(C)c(Cl)cc1S(=O)(=O)n1ccnc1", "Potency": "inactive"}
{"smiles": "Cc1nn(-c2ccccc2)c(=O)c2noc(C)c12", "Potency": "inactive"}
{"smiles": "COc1ccc(C(=O)Nc2c(N)nc(SCC(=O)N3CCC(C)CC3)[nH]c2=O)cc1OC", "Potency": "inactive"}
{"smiles": "O=C(CCn1c(SCC(=O)c2ccccc2)nc2ccccc2c1=O)NCc1ccc(F)cc1", "Potency": "inactive"}
{"smiles": "O=C1C(c2[nH]c3ccccc3c2O)=Nc2ccccc21", "Potency": "15.8 µM (active)"}
{"smiles": "CC(C)Nc1ncnc2c1nnn2Cc1ccccc1", "Potency": "12.6 µM (active)"}
{"smiles": "OCC1(CCOc2ccccc2)CCN(Cc2cn[nH]c2-c2ccccc2)CC1", "Potency": "inactive"}
{"smiles": "CC(=O)Nc1ccccc1NC(=O)c1cc(C)cc(C)c1", "Potency": "inactive"}
{"smiles": "C/C(=N/NC(=O)c1ccn(C)n1)c1ccncc1", "Potency": "inactive"}
{"smiles": "Cc1cccc(N2CCN(C(c3ccccc3)c3nnnn3CC3CCCO3)CC2)c1C", "note": "(stereo unspecified)", "Potency": "inactive"}
{"smiles": "COc1cc(C=O)c(Br)cc1OCC(=O)NCc1ccccc1", "Potency": "inactive"}
{"smiles": "COC(=O)C1=C(C)N(c2ccc(Br)cc2)C(=O)/C1=C\\c1ccco1", "Potency": "inactive"}
{"smiles": "CCc1nnc(NC(=O)Cc2cccs2)s1", "Potency": "inactive"}
{"smiles": "O=[N+]([O-])c1ccc(N2CCN(c3ccc(O)cc3)CC2)c(Cl)c1", "Potency": "7.94 µM (active)"}
{"smiles": "CCOc1ccccc1Nc1ccc(C(=O)O)cc1[N+](=O)[O-]", "Potency": "inactive"}
{"smiles": "Cn1c(CO)cnc1SCc1ccccc1", "Potency": "inactive"}
{"smiles": "O=C(NCc1ccc(Cl)cc1)c1cc(=O)nc2sc(-c3ccccc3)nn12", "Potency": "5.01 µM (active)"}
{"smiles": "COc1ccc(/C(O)=C2/C(=O)C(=O)N(CCCN(C)C)C2c2ccccc2)cc1OC", "note": "(stereo unspecified)", "Potency": "inactive"}
{"smiles": "O=c1[nH]c(SCc2ccccc2)nnc1-c1ccccc1", "Potency": "inactive"}
{"smiles": "Cc1ccccc1CSCC(=O)NC(=O)NC(C)(C)C", "Potency": "inactive"}
{"smiles": "CCCC[C@@H]1C[C@H]1C(NC(=O)c1ccc(-c2ccccc2)cc1)c1ccc(-c2ccccc2)cc1", "note": "(stereo partly specified)", "Potency": "inactive"}
{"smiles": "Cc1nc(C)c(-c2csc(NCCc3ccccc3)n2)s1", "Potency": "inactive"}
{"smiles": "Cc1ccc(/C=C/C(=O)Nc2cc(S(=O)(=O)N3CCCCCC3)ccc2OCC(F)(F)F)o1", "Potency": "28.2 µM (active)"}
{"smiles": "COc1ccc(/C=N/NC(=O)C(C)N(c2ccc(OC)cc2)S(C)(=O)=O)cc1", "note": "(stereo unspecified)", "Potency": "inactive"}
{"smiles": "O=C1c2oc3ccc(Br)cc3c(=O)c2C(c2cccc(F)c2)N1CCO", "note": "(stereo unspecified)", "Potency": "inactive"}
{"smiles": "O=C(Nc1ccc(F)c([N+](=O)[O-])c1)C1CC(=O)N(Cc2ccccc2)C1", "note": "(stereo unspecified)", "Potency": "inactive"}
{"smiles": "O=C(Nc1nnc(Cc2ccc(Cl)cc2)s1)c1cccnc1", "Potency": "inactive"}
{"smiles": "CC1(C)CC(=O)C(C2c3ccccc3S(=O)(=O)c3ccccc32)C(=O)C1", "Potency": "inactive"}
{"smiles": "Cc1ccccc1NC(=O)Cc1nnc(SCC(=O)N2CCN(c3ccccc3)CC2)n1C", "Potency": "inactive"}
{"smiles": "O=C(NCc1cccnc1)c1nc(-c2cccs2)no1", "Potency": "inactive"}
{"smiles": "CCOn1c(=O)c(=O)n(O)c2ccccc21", "Potency": "inactive"}
{"smiles": "CC(C)NC(=O)CSc1nnc(COc2ccccc2Cl)o1", "Potency": "inactive"}
{"smiles": "CC(OC(=O)CCc1nc(=O)c2ccccc2n1C)C(=O)NCc1ccc2c(c1)OCO2", "note": "(stereo unspecified)", "Potency": "inactive"}
{"smiles": "COCCNS(=O)(=O)c1cc(Br)ccc1OC", "Potency": "inactive"}
{"smiles": "CCN(CC)C(=O)CN(c1cccc([N+](=O)[O-])c1)S(=O)(=O)c1ccccc1", "Potency": "inactive"}
{"smiles": "COCc1c(N)c(C)nc(Cl)c1C#N", "Potency": "inactive"}
{"smiles": "CCN1C(=O)/C(=C2/Sc3ccccc3N2CCCS(=O)(=O)O)SC1=S", "Potency": "inactive"}
{"smiles": "CCc1cccc(C)c1NC(=S)N(CCCN1CCN(C)CC1)Cc1cccs1", "Potency": "inactive"}
{"smiles": "COc1ccc(S(=O)(=O)N(C)C)cc1NC(=O)CSc1ncccn1", "Potency": "inactive"}
{"smiles": "S=C(NN=C1CCN(Cc2ccccc2)CC1)NC1CCCCC1", "Potency": "inactive"}
{"smiles": "CCOP(=O)(OCC)C(Nc1ccc([N+](=O)[O-])cc1)c1ccc(Cl)cc1", "note": "(stereo unspecified)", "Potency": "inactive"}
{"smiles": "Cc1nn2c(c1-c1ccccc1)N=C(c1ccco1)CC2c1ccccc1", "note": "(stereo unspecified)", "Potency": "22.4 µM (active)"}
{"smiles": "Cc1ccc(S(=O)(=O)NCC(=O)N(CC(=O)NC2CCCCC2)Cc2ccco2)cc1", "Potency": "17.8 µM (active)"}
{"smiles": "CSc1sc(C(=O)NC(=O)NCc2cccnc2)c(C)c1-c1ccon1", "Potency": "inactive"}
{"smiles": "CCOc1ccc(NS(=O)(=O)c2cc(C)c(C)cc2C)cc1", "Potency": "7.94 µM (active)"}
{"smiles": "CCN(CC)S(=O)(=O)c1ccc(NC(=O)c2cccnc2Cl)c(NC(=O)c2cccnc2Cl)c1", "Potency": "7.08 µM (active)"}
{"smiles": "CCn1c(SCC(=O)NCc2ccco2)nnc1-c1ccc(N)cc1", "Potency": "inactive"}
{"smiles": "O=C(Cn1nnc(-c2ccccc2)n1)NCc1ccc2c(c1)OCO2", "Potency": "inactive"}
{"smiles": "O=C(CC1CCCCC1)NCc1ccc(F)cc1", "Potency": "inactive"}
{"smiles": "O=C(/C=C/c1ccc2c(c1)OCCO2)c1ccc(O)cc1", "Potency": "inactive"}
{"smiles": "O=C(NCc1ccco1)c1cc2sccc2n1Cc1ccc(F)cc1", "Potency": "inactive"}
{"smiles": "C=C(C(C)=O)C(O)c1cccs1", "note": "(stereo unspecified)", "Potency": "inactive"}
{"smiles": "Cc1ccc(/C=C(\\C#N)C(=O)Nc2cccc3ncccc23)o1", "Potency": "8.91 µM (active)"}
{"smiles": "CCCc1nc(NCc2ccc3c(c2)OCO3)c2nnn(Cc3ccccc3Cl)c2n1", "Potency": "inactive"}
{"smiles": "COC(=O)c1cc(C(=O)OCC(=O)Nc2cc(C)on2)cc([N+](=O)[O-])c1", "Potency": "inactive"}
{"smiles": "O=C(Nc1ccc(Cl)cn1)c1ccc2c(c1)OCCO2", "Potency": "inactive"}
{"smiles": "CSc1nsc(SC)c1NC(=O)OC1CCCCC1", "Potency": "20 µM (active)"}
{"smiles": "Cc1cccc(OCC(=O)Nc2ccccc2F)c1", "Potency": "inactive"}
{"smiles": "O=S(=O)(Cc1noc(-c2ccc(OC(F)(F)F)cc2)n1)c1ccc(F)cc1", "Potency": "inactive"}
{"smiles": "CC1(C)Oc2ccc3ccc(=O)oc3c2/C(=C/NCCO)C1=O", "Potency": "25.1 µM (active)"}
{"smiles": "COC(=O)C1=C(C)NC(=O)CC1c1ccccc1OC", "note": "(stereo unspecified)", "Potency": "inactive"}
